Most compounds without a hit are left out; they make up all but 1.4% or so of the library.
CD11b adhes inh: inhibitors of human CD11b/CD18 binding to fibrinogen. P05107+P11215. K562 CD11b/CD18 adhesion to fibrinogen, ATPlite luminescence; Mn2+ added to activate the integrin. inhibition, % at 10 µM. 0.54% of 93,000 active. AID 1497;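 active = primary inhibition of 50% or more at 10 µM, then 40% or more on retest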
S1P2 antag: antagonists of human S1P2 receptor; 0.21% of 97,000 active; cell-based S1P2 antagonist assay, inhibition at 5 uM; inhibition, % at 5 µM; AID 736; in the data active = inhibition above about 45%;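 note: CRE beta-lactamase reporter cells expressing human S1P2 stimulated with S1P; 0% = agonist at EC80 alone and 100% = agonist plus reference antagonist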
Target sequence (O95136 whole entry, looked up): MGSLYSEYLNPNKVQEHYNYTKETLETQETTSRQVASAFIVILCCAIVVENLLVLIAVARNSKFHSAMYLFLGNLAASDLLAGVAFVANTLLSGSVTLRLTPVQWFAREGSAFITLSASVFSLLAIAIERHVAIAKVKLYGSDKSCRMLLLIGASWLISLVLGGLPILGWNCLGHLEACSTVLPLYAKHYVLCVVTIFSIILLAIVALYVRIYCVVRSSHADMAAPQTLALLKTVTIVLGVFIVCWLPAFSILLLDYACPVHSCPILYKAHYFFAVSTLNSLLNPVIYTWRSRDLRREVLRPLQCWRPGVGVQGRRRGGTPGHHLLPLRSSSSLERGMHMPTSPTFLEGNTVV
GALR2 blocker: antagonists of human galanin receptor 2 (GALR2); O43603; GALR2-expressing cells, antagonist mode; inhibition, % at 4 µM; 0.39% of 140,000 active; AID 828; in the data active = inhibition above about 27%;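 note: cells stimulated with galanin 1-16 at roughly its EC80; 0% = agonist challenge control and 100% = basal control without agonist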
S1P2 agonist: activates the human S1P2 receptor; O95136; S1P2-expressing cell line, agonist reporter read-out; activation, % at 4.5 µM; 0.46% of 97,000 active; in the data active = activation above about 16%;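 note: 0% = vehicle low control and 100% = maximal reference agonist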
GALR2 ag: GALR2 (human) receptor agonism; activation, % (test concentration not listed); 0.48% of 140,000 active; O43603; GALR2-expressing cells, agonist activation read-out; AID 803; in the data active = activation above about 5%, passing the limit was not always enough;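 note: 0% = vehicle buffer wells and 100% = reference agonist at full effect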
Mac1 fbg enh: CD11b/CD18-fibrinogen binding enhancement | P05107+P11215 | K562 CD11b/CD18 adhesion to fibrinogen, ATPlite luminescence | activation, % at 10 µM | 0.07% of 93,000 active | AID 1499;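 active = 10 µM primary screen giving 50% or more activity, confirmed by 40% or more on retest at that dose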
GALR2 agon conf: confirmation of human galanin receptor 2 (GALR2) agonists | AID 864 | 10% of 460 active | activation, % at 5.6 µM | GALR2-expressing cells, agonist activation | shares compounds with GALR2 ag; in the data active = activation above about 8.4%;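 note: 0% = buffer-only vehicle wells and 100% = full reference agonist response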
BLA activ ctr: activates beta-lactamase reporter in GALR2 agonist counterscreen | activation, % at 5.6 µM | AID 865 | CHO NFAT-bla reporter, beta-lactamase FRET activation | 10% of 460 active | shares compounds with GALR2 ag;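 active = activation above the screen-wide mean activation plus 3 SD, cut at about 8% in these data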;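 note: 0% = DMSO with PBS wells and 100% = thapsigargin positive control wells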
* = called active by the depositor.

For O=C(NCc1ccc2c(c1)OCO2)c1cc(-c2ccc(Cl)cc2Cl)on1 the results were S1P2 antag 8.4, GALR2 blocker 2.4, S1P2 agonist 0.7 and GALR2 ag -0.5.
Screening CC(=O)c1c(C)[nH]c(C(=O)COc2ccc(C#N)cc2)c1C returned S1P2 antag 8.3, GALR2 blocker 8.0, S1P2 agonist -6.6 and GALR2 ag -0.9.
`CCN(CC)S(=O)(=O)c1ccc(N/N=C/c2ccc(OC)c(OC)c2OC)nc1` gave GALR2 blocker 0.7 and GALR2 ag -0.7.
For O=C(COC(=O)COc1ccc(Br)cc1)Nc1cccnc1Cl the results were GALR2 blocker -16.1, GALR2 ag 34.4*, GALR2 agon conf -0.7 and BLA activ ctr -0.8.
CCCN1C(=O)/C(=C2\SC(N3CCCCC3)=NC2=O)c2ccccc21 was read as CD11b adhes inh -18.9, S1P2 antag -25.8, GALR2 blocker 2.2, S1P2 agonist -4.9, GALR2 ag 59.1*, Mac1 fbg enh -2.0, GALR2 agon conf 1.2 and BLA activ ctr 0.0.
CCC(C)NC(=O)C1c2ccccc2C(=O)N1Cc1cc(OC)ccc1OC (stereo not drawn) was read as CD11b adhes inh -17.5, S1P2 antag 0.1, GALR2 blocker -5.3, S1P2 agonist -6.4, GALR2 ag -3.5 and Mac1 fbg enh 1.4.
For O=c1[nH]ncn2cccc12 the results were S1P2 antag 8.8, GALR2 blocker -12.1, S1P2 agonist -4.8, GALR2 ag 24.6*, GALR2 agon conf -0.7 and BLA activ ctr -1.7.
For Cn1c(=O)c2c(ncn2CC(=O)N/N=C/C(Cl)=C/c2ccccc2)n(C)c1=O the results were CD11b adhes inh 13.1, GALR2 blocker -8.7, GALR2 ag -0.8 and Mac1 fbg enh 20.0.
For COc1ccc(-c2nnc(-c3ccc(OCC(C)C)cc3)o2)cc1 the results were S1P2 antag 0.4, GALR2 blocker -4.1, S1P2 agonist -2.5, GALR2 ag 13.5*, GALR2 agon conf -1.4 and BLA activ ctr -2.2.
`O=C(Nc1ccccc1-c1ccccc1)c1ccc(Br)o1` gave CD11b adhes inh -5.2, S1P2 antag -20.3, GALR2 blocker -12.4, S1P2 agonist 1.6, GALR2 ag 12.7*, Mac1 fbg enh 0.1, GALR2 agon conf -0.5 and BLA activ ctr -0.7.
Screening Cc1ccc(C)c(OCCCC(=O)O)c1 returned CD11b adhes inh -7.7, S1P2 antag -8.2, GALR2 blocker -4.7, S1P2 agonist -4.6, GALR2 ag -2.0 and Mac1 fbg enh 3.3.
For CCOC(=O)c1ccc(NC(=O)CCc2ccc(CC)o2)cc1 the results were CD11b adhes inh -5.6, S1P2 antag 1.3, GALR2 blocker -6.1, S1P2 agonist -2.1, GALR2 ag 8.4, Mac1 fbg enh -0.6, GALR2 agon conf -0.9 and BLA activ ctr -0.4.
Screening CCOc1cc(NC(=O)C2CCCCC2)c(OCC)cc1NC(=O)c1ccco1 returned S1P2 antag -26.0, GALR2 blocker -12.7, S1P2 agonist -2.7, GALR2 ag 32.1*, GALR2 agon conf -0.4 and BLA activ ctr 0.3.
COc1cc2c(cc1OC)C(=S)NC(C)(C)C2 was read as CD11b adhes inh 0.2, S1P2 antag -31.4, GALR2 blocker -0.5, S1P2 agonist -1.2, GALR2 ag -1.2 and Mac1 fbg enh -2.0.
Screening CCN(CC)S(=O)(=O)c1ccc(N/N=C/c2cc(OC)c(OC)cc2OC)nc1 returned GALR2 blocker 9.2, GALR2 ag 49.3*, GALR2 agon conf 21.0* and BLA activ ctr 32.9*.
For CC1CN(C2CCN(S(=O)(=O)Cc3ccccc3)CC2)CC(C)O1 (stereo not drawn) the results were CD11b adhes inh -8.0, S1P2 antag 18.4, GALR2 blocker -8.6, S1P2 agonist -0.6, GALR2 ag 9.5, Mac1 fbg enh 0.0, GALR2 agon conf -0.7 and BLA activ ctr -1.8.
Nc1c(C(=O)c2ccccc2)sc2snc(SCC(=O)c3ccccc3)c12 was read as S1P2 antag 15.2, GALR2 blocker -0.4, S1P2 agonist -8.4, GALR2 ag 78.7*, GALR2 agon conf -2.1 and BLA activ ctr -3.5.
`CSC1=NC2(CC(c3ccccc3)Oc3cc(O)ccc32)CC(C)(C)N1` (stereo not drawn) gave S1P2 antag -15.3, GALR2 blocker -20.2, S1P2 agonist 0.9, GALR2 ag 20.4*, GALR2 agon conf 9.2* and BLA activ ctr 78.3*.
For Cc1nc2cc(-c3sccc3-n3cccc3)nn2c(C)c1C the results were S1P2 antag -0.7, GALR2 blocker 10.5, S1P2 agonist -1.1 and GALR2 ag 0.2.
CC(C)(C)C(=O)Oc1ccc2cc(-c3ccc4ccccc4n3)c(=O)oc2c1 was read as CD11b adhes inh 16.6, GALR2 blocker 8.9, GALR2 ag 0.1 and Mac1 fbg enh 1.2.
`CC(=O)n1c2c(c3ccccc31)OC(N)=C(C#N)C2c1ccc(C(C)C)cc1` (stereo not drawn) gave S1P2 antag 16.6, GALR2 blocker 8.5, S1P2 agonist 0.4 and GALR2 ag -1.4.
`Cc1ccc(COCC(CC(C)C)N2CCN(C(=O)c3cccc(C(F)(F)F)c3)CCC2=O)cc1` (stereo not drawn) gave GALR2 blocker -12.5, GALR2 ag 8.9*, GALR2 agon conf 0.0 and BLA activ ctr -3.6.
For O=[N+]([O-])c1ccc(O)c2ncccc12 the results were GALR2 blocker 6.4 and GALR2 ag -1.2.
Cc1ccc(-n2nc3cc(C)c(N)cc3n2)cc1 was read as CD11b adhes inh 48.1, S1P2 antag -17.2, GALR2 blocker 8.7, S1P2 agonist 2.7, GALR2 ag 9.6, Mac1 fbg enh -6.6, GALR2 agon conf 1.7 and BLA activ ctr 4.0.
For N#C/C(=C/c1cccs1)c1nc2ccccc2[nH]1 the results were GALR2 blocker 19.1 and GALR2 ag 0.2.
Screening CC(C)N(C1=N/C(=C\c2ccco2)C(=O)N1c1ccccc1)C(C)C returned CD11b adhes inh 3.9, S1P2 antag -20.1, GALR2 blocker 3.9, S1P2 agonist 14.2, GALR2 ag 8.7, Mac1 fbg enh -2.9, GALR2 agon conf 6.2 and BLA activ ctr 9.2*.
`CN(Cc1cc([N+](=O)[O-])c2cccnc2c1O)C1CCCCC1` gave GALR2 blocker 5.7, GALR2 ag 23.2*, GALR2 agon conf -0.3 and BLA activ ctr -1.7.
